A short description of test [1]: qHTS assay to identify small molecule antagonists of the thyroid receptor (TR) signaling pathway - cell viability counter screen (AID 743064). Further: nearly all actives have a fitted effect of over 50% in size. The gist of the method: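 GH3.TRE-Luc rat pituitary cells carrying a TRE-luciferase reporter were treated with compound plus 1 nM T3 (final) for 23.5 h at 37 °C. Viability was then read in the same wells by CellTiter-Fluor fluorescence after a further 30 min.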
On the technique in general: qHTS replaces the single test concentration by a dilution series.

The nature of test [2]: qHTS assay to identify small molecule antagonists of the thyroid receptor (TR) signaling pathway (AID 743065). Further: nearly all actives have a fitted effect of over 55% in size. Further: potency means the concentration at half of the fitted maximal effect. The gist of the method:
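Antagonism measured as loss of luciferase signal in GH3 cells stably carrying a TRE-luciferase reporter, co-treated with compound and T3 (1 nM final) for 23.5 h at 37 C. Viability was read in the same well by CellTiter-Fluor.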

The subject of test [3] is thyroid hormone receptor (rat, GH3 cells). Briefly: qHTS assay to identify small molecule agonists of the thyroid receptor (TR) signaling pathway (AID 743066; calls by dose curve).
The target of test [4] is Estrogen receptor (Homo sapiens) (UniProt P03372). Briefly: qHTS assay to identify small molecule antagonists of the estrogen receptor alpha (ER-alpha) signaling pathway (AID 743069; active means well fitted curve in the direction sought with a large enough effect in the signal ratio in the repeat runs, not every such curve was filed as active; the % refers to the signal ratio). The gist of the method:
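ER-alpha-UAS-bla GripTite HEK293 line; 2% charcoal-stripped FBS overnight; plated, 4 hr 37C/5% CO2; cpd in DMSO + 17beta-estradiol, 18 hr 37C; LiveBLAzer B/G FRET substrate 2 hr RT; fluorescence intensity.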

Test [5] in a line: qHTS assay to identify small molecule antagonists of the estrogen receptor alpha (ER-alpha) signaling pathway - cell viability counter screen (AID 743074; calls by dose curve;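 further: HEK293 cells carrying ER-alpha-UAS-bla reporter stimulated with 17beta-estradiol; nearly all actives have a fitted effect of over 45% in size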).
Test [6] has as its target Estrogen receptor (Homo sapiens) (UniProt P03372). Briefly: qHTS assay to identify small molecule agonists of the estrogen receptor alpha (ER-alpha) signaling pathway using the BG1 cell line (AID 743079). Further: nearly all actives have a fitted effect of over 20% in size. Further: potency means the concentration at half of the fitted maximal effect.
Test [7] is described as follows: qHTS assay to identify small molecule antagonists of the estrogen receptor alpha (ER-alpha) signaling pathway using the BG1 cell line (AID 743080; calls by dose curve;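 further: BG1 cells stimulated with 17beta-estradiol alongside compound; series mostly up to about 70 µM; nearly all actives have a fitted effect of over 25% in size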). The gist of the method: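 Luciferase inhibition measured with ONE-Glo after 30 min at RT in BG1Luc4E2 cells given test compounds and 17beta-estradiol for 21.5 h at 37 C; CellTiter-Fluor viability read in the same wells beforehand.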

Test [8] can be described thus: qHTS assay to identify small molecule antagonists of the estrogen receptor alpha (ER-alpha) signaling pathway using the BG1 cell line - cell viability counter screen (AID 743081).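 Further: compound given together with 17beta-estradiol as the ER stimulus; series mostly up to about 70 µM; nearly all actives have a fitted effect of over 45% in size.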
In another test the target is Aromatase (Homo sapiens) (UniProt P11511). Briefly: qHTS assay to identify aromatase inhibitors (AID 743083). Further: series mostly up to about 70 µM; nearly all actives have a fitted effect of over 55% in size.
Aromatase (Homo sapiens), sequence (P11511 whole entry, looked up): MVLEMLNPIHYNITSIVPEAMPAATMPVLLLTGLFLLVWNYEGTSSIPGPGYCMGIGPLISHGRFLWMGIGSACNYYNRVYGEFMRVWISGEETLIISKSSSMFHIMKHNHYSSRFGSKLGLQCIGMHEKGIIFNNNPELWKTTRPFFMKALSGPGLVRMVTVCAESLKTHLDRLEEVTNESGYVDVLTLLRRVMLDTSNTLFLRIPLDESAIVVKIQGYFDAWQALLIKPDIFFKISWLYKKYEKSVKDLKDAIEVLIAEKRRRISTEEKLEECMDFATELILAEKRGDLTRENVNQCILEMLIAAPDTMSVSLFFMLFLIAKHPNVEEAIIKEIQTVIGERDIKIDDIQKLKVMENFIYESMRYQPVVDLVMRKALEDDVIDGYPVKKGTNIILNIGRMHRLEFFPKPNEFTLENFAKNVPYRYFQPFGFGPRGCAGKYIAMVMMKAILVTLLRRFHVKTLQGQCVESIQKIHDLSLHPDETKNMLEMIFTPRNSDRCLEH
For test [9], the target named is Estrogen receptor (Homo sapiens) (UniProt P03372). Briefly: qHTS assay to identify small molecule agonists of the estrogen receptor alpha (ER-alpha) signaling pathway (AID 743075; calls by dose curve;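 further: HEK293 GripTite cells with ER-alpha and UAS-driven beta-lactamase reporter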).
Estrogen receptor (Homo sapiens), sequence (P03372 whole entry, looked up): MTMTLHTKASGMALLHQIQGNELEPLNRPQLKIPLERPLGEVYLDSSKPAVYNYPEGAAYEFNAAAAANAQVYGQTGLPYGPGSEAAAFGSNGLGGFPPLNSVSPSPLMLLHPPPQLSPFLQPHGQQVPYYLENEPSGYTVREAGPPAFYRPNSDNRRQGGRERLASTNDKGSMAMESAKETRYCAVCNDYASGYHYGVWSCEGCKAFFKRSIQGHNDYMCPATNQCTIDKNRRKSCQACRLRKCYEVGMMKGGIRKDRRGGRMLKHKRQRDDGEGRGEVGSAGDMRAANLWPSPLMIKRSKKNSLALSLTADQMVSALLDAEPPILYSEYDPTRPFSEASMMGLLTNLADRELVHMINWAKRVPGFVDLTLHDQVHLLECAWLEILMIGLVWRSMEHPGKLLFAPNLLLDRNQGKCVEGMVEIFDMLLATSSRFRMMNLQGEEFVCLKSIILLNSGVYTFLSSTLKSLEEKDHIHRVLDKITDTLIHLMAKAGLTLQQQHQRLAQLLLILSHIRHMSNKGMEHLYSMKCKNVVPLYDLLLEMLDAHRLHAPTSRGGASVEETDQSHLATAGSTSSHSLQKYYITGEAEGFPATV

Inconclusive results are not listed. Calls of active or inactive are those of the source. Unless noted, the call rests on the fitted dose curve; in most records, active means well fitted curve in the direction sought with a large enough effect in the repeat runs; inconclusive means weak or mixed curves; inactive means no such curve, though single readings can be large; an effect the other way counts as inactive or inconclusive.

For `Clc1cccc(-c2cc(Cl)cc(Cl)c2)c1`, the Potency entry in test [1], in test [2], in [4], in test [5], in [6] and in test [8] was “inactive” each time. Further, the Potency entry with Aromatase (Homo sapiens) was “inactive”. For the same molecule, the result in test [3] and in [7] was inactive.
As to `COC(=O)N[C@H](C(=O)N[C@@H](Cc1ccccc1)[C@@H](O)CN(Cc1ccc(-c2ccccn2)cc1)NC(=O)[C@@H](NC(=O)OC)C(C)(C)C)C(C)(C)C`, the Potency result (in [1]; in [4]; in test [8]; with Aromatase (Homo sapiens)) was “inactive” each time. Also, the Potency in test [2] was 26.6 µM (active). Further, the call in test [3] and in test [9] was inactive.
As for `CS(=O)(=O)c1ccc([C@@H](O)[C@@H](CF)NC(=O)C(Cl)Cl)cc1`, the Potency entry in [1], in test [2], in test [4], in test [5], in test [6] and in test [8] was “inactive” throughout. Besides, the Potency result in the test with Aromatase (Homo sapiens) was “inactive”. For the same molecule, the molecule was classed as inactive in test [3] and in test [9].
On to `O=C1CCCCCCCCCCC(=O)OCCO1`, for which the Potency entry (in test [1]; in test [2]; in test [4]; in test [6]; in test [8]; in the test with Aromatase (Homo sapiens)) was “inactive” in each case. In addition, the molecule was classed as inactive in [3] and in test [9].
With `CC(C)CC(=O)OCc1ccccc1`, the Potency result in [1], in [2], in [4], in test [5], in [6] and in test [8] was “inactive” throughout. Besides, the Potency entry with Aromatase (Homo sapiens) was “inactive”. Moreover, the molecule was called inactive in test [3], in test [9] and in test [7].
Turning to `COc1nc(C)nc(NC(=O)NS(=O)(=O)c2ccccc2OCCCl)n1`, the Potency entry (in [1]; in test [2]; in [4]; in test [5]; in test [8]; in the test with Aromatase (Homo sapiens)) was “inactive” each time. Moreover, the result in test [3], in [9] and in test [7] was inactive.
On to `Cc1nnc(SCC2=C(C(=O)O)N3C(=O)[C@@H](NC(=O)Cn4cnnn4)[C@H]3SC2)s1`, for which the Potency entry in test [1], in [2], in test [4], in [5], in test [6] and in test [8] was “inactive” throughout. The Potency entry with Aromatase (Homo sapiens) is “inactive”. In addition, the molecule was called inactive in [3], in [9] and in [7].
`Cc1ccccc1C(=O)Nc1ccc(C(=O)N2CCCC(O)c3cc(Cl)ccc32)c(C)c1` (stereo unspecified): the Potency entry in test [1] and in test [5] was “inactive” each time. For the same molecule, the Potency in [2] was 23.7 µM (active). In addition, the outcome in test [3] was inactive.
Turning to `FC(F)(F)C(F)(F)C(F)(F)C(F)(F)C(F)(F)C(F)(F)C(F)(F)C(F)(F)Br`, the Potency entry in [1], in test [2], in test [4], in [5], in test [6] and in test [8] was “inactive” throughout. Further, the Potency result with Aromatase (Homo sapiens) was “inactive”. The call in [3], in test [9] and in test [7] was inactive.
In the case of `FC(F)(F)C(Cl)(Cl)Cl`, the Potency result in [1], in test [2], in test [4], in [5], in [6] and in [8] was “inactive” each time. In addition, the Potency result with Aromatase (Homo sapiens) was “inactive”. Besides, the molecule was classed as inactive in [3], in test [9] and in test [7].
In the case of `O=C1Nc2ccc([N+](=O)[O-])cc2C1=O`, the Potency result in test [1], in test [2] and in test [5] was “inactive” throughout. Moreover, the molecule was called inactive in test [3].
With `O=S(=O)(O)C(F)(F)F`, the Potency result (in test [1]; in test [2]; in test [4]; in test [5]; in [8]; in the test with Aromatase (Homo sapiens)) was “inactive” throughout. In addition, the outcome in test [3], in test [9] and in [7] was inactive.
On to `CO[Si](C)(C)OC`, for which the Potency result in test [1], in test [2], in [4], in test [5], in test [6] and in [8] was “inactive” throughout. In the test with Aromatase (Homo sapiens), the Potency entry was “inactive”. Also, the call in test [3], in [9] and in test [7] was inactive.
Regarding `CCCCCCCCCC#N`, the Potency result in test [1], in test [2], in test [4], in test [5], in test [6] and in test [8] was “inactive” each time. Also, in the test with Aromatase (Homo sapiens), the Potency result is “inactive”. The molecule was classed as inactive in [3], in [9] and in test [7].
In the case of `COc1ccccc1OCC(O)COC(N)=O` (stereo unspecified), the Potency entry (in test [1]; in [2]; in test [4]; in test [5]; in [6]; with Aromatase (Homo sapiens)) was “inactive” in each case. For the same molecule, the call in test [3], in [9] and in test [7] was inactive.
In the case of `COc1ccc(S(=O)(=O)Nc2nnc(CC(C)C)s2)cc1`, the Potency result in test [1], in [2], in test [4], in test [5], in test [6] and in [8] was “inactive” each time. The Potency entry with Aromatase (Homo sapiens) was “inactive”. Also, the result in test [3], in [9] and in [7] was inactive.
Turning to `OCCN(CCO)c1ccccc1`, the Potency result (in test [1]; in [2]; in test [4]; in test [5]; in test [8]; in the test with Aromatase (Homo sapiens)) was “inactive” throughout. Further, the molecule was called inactive in test [3], in test [9] and in test [7].
Take `CCOC(=O)C1CC(=O)C(=C(O)C2CC2)C(=O)C1` (stereo unspecified): the Potency entry in test [1], in test [2], in test [4], in test [5], in [6] and in test [8] was “inactive” in each case. Further, the Potency result with Aromatase (Homo sapiens) was “inactive”. The molecule was classed as inactive in test [3], in [9] and in [7].
Consider `CC/C=C\CCOC(=O)CCCCC`, for which the Potency result in test [1], in test [2], in [4], in [5], in test [6] and in [8] was “inactive” in each case. For the same molecule, in the test with Aromatase (Homo sapiens), the Potency result is “inactive”. Further, the outcome in test [3], in test [9] and in [7] was inactive.
`CCOc1ccc2nc(N)sc2c1`: the Potency result (in test [1]; in test [2]; in [4]; in [5]; in test [8]; with Aromatase (Homo sapiens)) was “inactive” in each case. Also, the molecule was called inactive in [3] and in [9]. The Potency in test [6] is 4.29 µM (active).
With `C=CCCC=C`, the Potency entry in test [1], in [2], in [4], in [5], in test [6] and in test [8] was “inactive” in each case. Further, in the test with Aromatase (Homo sapiens), the Potency entry is “inactive”. Besides, the outcome in test [3], in [9] and in [7] was inactive.
As to `CCCCNC(=S)NCCCC`, the Potency entry in test [1], in test [2], in test [4], in test [5], in test [6] and in test [8] was “inactive” throughout. In addition, the Potency entry with Aromatase (Homo sapiens) was “inactive”. For the same molecule, the call in [3], in test [9] and in test [7] was inactive.
`O=C1C=CC(=O)O1`: the Potency entry in test [1], in test [2], in test [4], in test [5], in [6] and in [8] was “inactive” throughout. In addition, in the test with Aromatase (Homo sapiens), the Potency entry was “inactive”. Further, the molecule was classed as inactive in test [3], in test [9] and in test [7].

For the origin of these results see PubChem BioAssay (Tox21).
